For 8 compounds, Potency results are on record in PubChem BioAssay (Tox21).

A short description of assay [1]: Nuclear factor erythroid 2-related factor 2/antioxidant responsive element (Nrf2/ARE) small molecule agonists: qHTS cell viability counter screen in human keratinocytes (AID 1919968; active = well fitted curve in the direction sought with a large enough effect in the repeat runs; an effect the other way counts as inactive or inconclusive; also: nearly all actives have a fitted effect of over 55% in size). Summed up:
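Seed 1,500 KeratinoSens cells per well, then incubate 5 h at 37 C/5% CO2. Add compounds in DMSO and incubate 23 h. Add CellTiter-Fluor, wait 1 h and read fluorescence.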

Assay [2] is described as follows: Nuclear factor erythroid 2-related factor 2/antioxidant responsive element (Nrf2/ARE) small molecule agonists: luciferase reporter gene qHTS assay in human keratinocytes (AID 1919969). Also: nearly all actives have a fitted effect of over 35% in size. Also: potency is read from the fitted curve at half-maximal effect. In general terms: A reporter such as luciferase makes a cellular process visible.
Assay [3] addresses KiSS-1 receptor (Homo sapiens) (UniProt Q969F8). Nature of the assay: Human kisspeptin (KISS1R) small molecule agonists, calcium flux assay in KISS1R-HEK293 cells (AID 1920064; active = well fitted curve in the direction sought with a large enough effect in the repeat runs; an effect the other way counts as inactive or inconclusive). Put shortly: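 Cells plated and incubated 18 h; dye added, 1 h at 37 C; compounds in DMSO pinned in; signal read at 480/540 nm every second for 3 min. Each compound tested at 15 concentrations in triplicate.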
Background: Calcium assays in cells follow changes in intracellular calcium, usually with a dye or a luminescent sensor.

Assay [4] can be described thus: G protein-coupled receptor (GPCR) small molecule agonists, calcium flux assay: HEK293 wild type cell line counter screen (AID 1920065). Summed up: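 Counter-screen of the Tox21 10K library for non-specific calcium release: dye-loaded cells received compounds in DMSO and were monitored by kinetic fluorescence (480/540 nm, 3 min). Fifteen concentrations, run in triplicate.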

Assay [5] can be described thus: p53 small molecule agonists, cell-based qHTS assay with human liver microsomes (AID 1963577).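 Also: p53 response element beta-lactamase reporter cells with liver microsomes plus NADPH.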 Summed up: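 p53RE-bla cells; 5 h settle, 37 C/5% CO2; cpd + HLM 0.5 mg/mL + NADPH 0.5 mg/mL (final); 16 h 37 C; LiveBLAzer 2 h RT dark; fluorescence readout.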
For orientation: In qHTS, concentration-response curves come from the screen itself.

Assay [6] in a line: p53 small molecule agonists, cell-based qHTS assay with rat liver microsomes (AID 1963578). Put shortly: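 Rat liver microsome activation: microsomes 0.5 mg/mL, NADPH 0.5 mg/mL final; p53RE-bla cells, 16 h 37 C; LiveBLAzer readout, 2 h RT dark.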
Assay [7] in a line: p53 small molecule agonists, cell-based qHTS assay with human liver microsomes: qHTS cell viability counter screen (AID 1963579). Also: nearly all actives have a fitted effect of over 45% in size. Summed up: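 Luminescent CellTiter-Glo read-out, 30 min at room temperature, gauged cytotoxicity in p53RE-bla cells exposed 16 h at 37 C to DMSO-dissolved compounds with metabolic activation by human liver microsomes and NADPH, each 0.5 mg/mL final.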

The nature of assay [8]: p53 small molecule agonists, cell-based qHTS assay with rat liver microsomes: qHTS cell viability counter screen (AID 1963580). Also: nearly all actives have a fitted effect of over 45% in size. Put shortly: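 Intracellular ATP, by CellTiter-Glo luminescence, defines viability. HCT-116 p53RE-bla cells, 4,000 per well, were compound-treated in the presence of rat liver microsomes and NADPH for 16 h at 37 C.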
A short description of assay [9]: p53 small molecule agonists, cell-based qHTS assay: qHTS cell viability counter screen (AID 1963581). Also: nearly all actives have a fitted effect of over 45% in size. Summed up:
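Cells: HCT-116 with p53 response element-driven beta-lactamase. Treatment: 16 h, 37 C, compounds in DMSO. Read: CellTiter-Glo luminescence after 30 min RT.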

Assay [10] has as its target 5-hydroxytryptamine receptor 2A (Homo sapiens) (UniProt P28223). Nature of the assay: 5-hydroxytryptamine receptor 2A (HTR2A) small molecule antagonists, cell-based qHTS assay (AID 1963586). Also: nearly all actives have a fitted effect of over 45% in size. Summed up: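 Antagonist-mode intracellular calcium assay: DOI (4 nM) added after 5 min compound pre-incubation at room temperature to dye-loaded HTR2A-CHO cells. Fluorescence followed for 3 min, sampled every second.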

For assay [11], the target named is Muscarinic acetylcholine receptor M1 (Homo sapiens) (UniProt P11229). Nature of the assay: Cholinergic receptor muscarinic 1 (CHRM1) small molecule antagonists, cell-based qHTS assay (AID 1963588). Also: nearly all actives have a fitted effect of over 40% in size. Summed up:
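CHRM1-CHO calcium-flux assay, antagonist mode. Cells were seeded 18 h, dye-loaded 1 h at 37 C and given compound for 5 min at RT, then acetylcholine was added at 50nM. FDSS fluorescence was read 3 min; 15 concentrations, three runs.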

Assay [12] has the same target. Briefly: Cholinergic receptor muscarinic 1 (CHRM1) small molecule agonists, cell-based qHTS assay (AID 1963589). Also: nearly all actives have a fitted effect of over 35% in size. Summed up: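 Agonist-mode qHTS in CHO cells stably carrying human muscarinic M1. Intracellular calcium is tracked by fluorescence every second after compound transfer; each compound runs at 15 concentrations in three independent runs.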
Assay [13] in a line: cAMP Responsive Elements (CRE) small molecule agonists, cell-based qHTS assay (AID 1963590). Put shortly: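 Agonist mode qHTS in CRE-bla HEK 293T cells: compounds dosed from DMSO for 3 h at 37 C/5% CO2, followed by LiveBLAzer B/G FRET substrate for 2 h at room temperature.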
Assay [14] in a line: cAMP Responsive Elements (CRE) small molecule antagonists, cell-based qHTS assay (AID 1963591; active = well fitted inhibition curve with a large enough effect in the signal ratio in the repeat runs, not every such curve was filed as active; the % refers to the signal ratio). Put shortly: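 Antagonist mode: test compounds are co-incubated with the adenylyl cyclase activator NKH477 (0.25 uM final) on CRE-bla HEK293T cells for 3 h at 37 °C, followed by LiveBLAzer substrate loading.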
Assay [15] addresses Beta-2 adrenergic receptor (Homo sapiens) (UniProt P07550). Briefly: Adrenergic beta2 receptor (ADRB2) small molecule antagonists, cell-based qHTS assay (AID 1963592). Also: series mostly up to about 92 µM; nearly all actives have a fitted effect of over 50% in size. Put shortly:
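Cells (CHO, stable ADRB2 overexpression) incubated 18-20hr at 37C; compounds added from DMSO; agonist mix (1nM isoproterenol, 100uM IBMX, 25uM Ro-20-1724) added; 0.5hr RT; d2-cAMP and anti-cAMP-cryptate added; 1hr RT; 665/615 nm read.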

The target is the same in assay [16]. Nature of the assay: Adrenergic beta2 receptor (ADRB2) small molecule agonists, cell-based qHTS assay (AID 1963593). Also: potency is read from the fitted curve at half-maximal effect.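 As to activation: CHO cells stably overexpressing human ADRB2.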 Summed up: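 CHO cells stably over-expressing ADRB2 were plated overnight at 37C, then dosed with compounds plus a stimulation mix containing 100uM IBMX and 25uM Ro-20-1724 for 0.5hr at room temperature. cAMP was measured by HTRF competition, 1hr.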

The target in assay [17] is D(2) dopamine receptor (Homo sapiens) (UniProt P14416). Nature of the assay: Dopamine D2 receptor (DRD2) small molecule agonists, cell-based qHTS assay (AID 1963594). Also: nearly all actives have a fitted effect of over 35% in size. Summed up:
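cAMP accumulation in DRD2-HEK293 cells measured by HTRF after 1 h detection; compounds added 10 min before NKH477 (200nM […]) forskolin-analogue stimulation, 30 min at room temperature, with Ro20-1724 present at 0.1 mM final.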

For assay [18] the target is unchanged. Briefly: Dopamine D2 receptor (DRD2) small molecule antagonists, cell-based qHTS assay (AID 1963595; active = well fitted inhibition curve with a large enough effect in the signal ratio in the repeat runs, with a control signal flat; the % refers to the signal ratio). Put shortly: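 HEK293 cells stably expressing DRD2 were preincubated with 0.1 mM Ro20-1724, then with compound for 10 min at room temperature. Cells were stimulated with 200 nM NKH477 plus 12 nM quinpirole for 30 min, and cAMP was read by HTRF.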
Assay [19] in a line: p53 small molecule agonists, cell-based qHTS assay (AID 1963582; active = well fitted activation curve with a large enough effect in the signal ratio in the repeat runs, not every such curve was filed as active; the % refers to the signal ratio). Put shortly: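 Quantitative HTS in p53RE-bla cells: after a 5 h settling period, compounds delivered in DMSO were left on cells for 16 h at 37 C, and reporter induction was measured as fluorescence following 2 h substrate loading.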
The target of assay [20] is 5-hydroxytryptamine receptor 2A (Homo sapiens) (UniProt P28223). Nature of the assay: 5-hydroxytryptamine receptor 2A (HTR2A) small molecule agonists, cell-based qHTS assay (AID 1963587). Also: nearly all actives have a fitted effect of over 30% in size. Put shortly:
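Kinetic calcium-flux fluorescence (2 min, 1 sec intervals) after compound addition in agonist mode. HTR2A-CHO cells were cultured 18 h, then dye-loaded 1 h at 37 C.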

Inconclusive results are not listed. The source holds several records for some structures; these can differ, active in one and inactive in another. Active and inactive are the calls of the source. Unless noted, calls follow the shape of the full dose curve.

Chain of D(2) dopamine receptor (Homo sapiens) (P14416 whole entry, looked up): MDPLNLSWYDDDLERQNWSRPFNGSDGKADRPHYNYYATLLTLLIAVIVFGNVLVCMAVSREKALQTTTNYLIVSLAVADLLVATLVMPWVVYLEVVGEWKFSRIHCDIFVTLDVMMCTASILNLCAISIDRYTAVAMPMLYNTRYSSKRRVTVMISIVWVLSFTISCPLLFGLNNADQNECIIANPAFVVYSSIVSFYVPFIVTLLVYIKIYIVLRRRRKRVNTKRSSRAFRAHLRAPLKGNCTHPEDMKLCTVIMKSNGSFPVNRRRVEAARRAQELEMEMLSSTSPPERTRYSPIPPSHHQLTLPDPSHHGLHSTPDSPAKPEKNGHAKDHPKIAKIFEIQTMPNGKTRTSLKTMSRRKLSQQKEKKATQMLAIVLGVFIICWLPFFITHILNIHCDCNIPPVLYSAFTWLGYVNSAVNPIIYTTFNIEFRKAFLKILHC
Chain of 5-hydroxytryptamine receptor 2A (Homo sapiens) (P28223 whole entry, looked up): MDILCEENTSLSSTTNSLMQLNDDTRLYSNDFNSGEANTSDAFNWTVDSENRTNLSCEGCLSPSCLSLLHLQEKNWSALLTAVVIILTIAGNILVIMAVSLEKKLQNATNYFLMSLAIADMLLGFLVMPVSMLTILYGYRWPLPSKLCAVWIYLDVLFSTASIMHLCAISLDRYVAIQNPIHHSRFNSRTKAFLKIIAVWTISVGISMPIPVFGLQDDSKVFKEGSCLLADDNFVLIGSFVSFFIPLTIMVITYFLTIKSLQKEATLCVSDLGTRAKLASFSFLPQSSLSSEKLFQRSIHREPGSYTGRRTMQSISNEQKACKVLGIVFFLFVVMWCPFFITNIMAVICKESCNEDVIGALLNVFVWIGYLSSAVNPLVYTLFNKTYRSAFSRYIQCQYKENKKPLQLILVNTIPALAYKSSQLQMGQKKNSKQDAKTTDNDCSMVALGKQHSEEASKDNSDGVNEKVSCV
Chain of Muscarinic acetylcholine receptor M1 (Homo sapiens) (P11229 whole entry, looked up): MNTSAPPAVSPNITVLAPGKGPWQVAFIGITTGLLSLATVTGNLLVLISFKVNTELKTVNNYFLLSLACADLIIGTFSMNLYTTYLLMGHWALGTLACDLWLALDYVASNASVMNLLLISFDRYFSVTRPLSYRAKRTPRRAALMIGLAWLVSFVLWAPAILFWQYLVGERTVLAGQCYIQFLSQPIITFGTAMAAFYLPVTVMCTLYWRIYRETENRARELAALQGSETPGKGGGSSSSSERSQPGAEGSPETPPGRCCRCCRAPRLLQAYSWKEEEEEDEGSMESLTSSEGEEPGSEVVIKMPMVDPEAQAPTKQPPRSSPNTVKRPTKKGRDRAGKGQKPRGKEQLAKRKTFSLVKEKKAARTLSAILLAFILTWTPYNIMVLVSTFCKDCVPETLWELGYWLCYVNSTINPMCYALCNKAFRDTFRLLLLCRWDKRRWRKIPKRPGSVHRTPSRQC
Chain of Beta-2 adrenergic receptor (Homo sapiens) (P07550 whole entry, looked up): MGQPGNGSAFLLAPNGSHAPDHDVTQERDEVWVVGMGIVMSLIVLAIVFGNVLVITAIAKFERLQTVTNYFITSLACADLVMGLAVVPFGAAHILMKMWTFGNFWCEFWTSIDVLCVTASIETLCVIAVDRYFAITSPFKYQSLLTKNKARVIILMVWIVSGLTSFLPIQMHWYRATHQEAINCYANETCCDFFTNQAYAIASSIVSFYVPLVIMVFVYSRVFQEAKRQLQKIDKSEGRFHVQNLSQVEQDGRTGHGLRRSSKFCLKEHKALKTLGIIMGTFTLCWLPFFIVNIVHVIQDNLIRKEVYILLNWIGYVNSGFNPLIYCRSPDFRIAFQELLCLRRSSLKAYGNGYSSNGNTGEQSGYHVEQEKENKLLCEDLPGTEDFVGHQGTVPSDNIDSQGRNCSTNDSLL
Chain of KiSS-1 receptor (Homo sapiens) (Q969F8 whole entry, looked up): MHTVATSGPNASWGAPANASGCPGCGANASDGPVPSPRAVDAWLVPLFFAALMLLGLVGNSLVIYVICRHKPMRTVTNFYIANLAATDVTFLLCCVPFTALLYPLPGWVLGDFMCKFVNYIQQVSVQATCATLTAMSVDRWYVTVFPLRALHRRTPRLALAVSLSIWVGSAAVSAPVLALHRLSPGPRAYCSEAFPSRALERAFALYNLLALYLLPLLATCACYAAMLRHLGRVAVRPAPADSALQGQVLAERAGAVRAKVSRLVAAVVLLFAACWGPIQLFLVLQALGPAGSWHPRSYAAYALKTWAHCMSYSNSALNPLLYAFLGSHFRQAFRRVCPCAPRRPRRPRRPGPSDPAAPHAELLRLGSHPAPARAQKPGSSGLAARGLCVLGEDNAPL

Take `Cc1ccccc1S(=O)(=O)O`: the Potency entry in assay [1], in [2], in [3], in [4], in assay [5] and in assay [6] was “inactive” throughout. The Potency entry in assay [7], in assay [8], in assay [9], in assay [10], in assay [11] and in [12] was “inactive” throughout. Besides, the Potency entry in assay [13], in assay [14], in [15], in [16], in assay [17] and in assay [18] was “inactive” each time.
On to `CNC1(C)C2CCC(C2)C1(C)C` (stereo not given), for which the Potency result in [1], in assay [2], in [3], in assay [4], in [5] and in assay [6] was “inactive” throughout. The Potency entry in assay [7], in assay [8], in [9], in assay [19], in [10] and in [11] was “inactive” each time. Also, the Potency result in [12], in assay [13], in assay [14], in assay [15], in assay [16] and in assay [17] was “inactive” throughout. Also, the Potency result in assay [18] is “inactive”.
With `C[C@]12CC[C@H]3[C@@H](CCC4=CC(=O)CC[C@@]43C)[C@@H]1CC[C@@H]2C(=O)CO`, the Potency entry in [1], in [2], in [3], in assay [4], in assay [5] and in [6] was “inactive” in each case. Moreover, the Potency result in [7], in [8], in [9], in assay [19], in assay [10] and in [20] was “inactive” each time. In addition, the Potency result in assay [11], in assay [12], in [15], in assay [17] and in assay [18] was “inactive” each time.
In the case of `COC(=O)C1=C(C)NC(C)=C(C(=O)OCC(C)C)C1c1ccccc1[N+](=O)[O-]` (stereo not given), the Potency result in assay [1], in assay [3], in [4], in assay [5], in assay [6] and in [7] was “inactive” in each case. The Potency result in [8], in [9], in assay [19], in assay [14], in [15] and in assay [17] was “inactive” each time. Also, the Potency in assay [2] was 24.3 µM (active) and inactive; in [16], 11.9 µM (active).
Turning to `O=c1n(CCO)c(=O)n(CCO)c(=O)n1CCO`, the Potency entry in assay [1], in assay [2], in assay [3], in assay [4], in assay [5] and in assay [6] was “inactive” each time. The Potency entry in assay [8], in [9], in assay [19], in assay [10], in assay [20] and in [11] was “inactive” in each case. Besides, the Potency entry in assay [12], in assay [13], in assay [14], in assay [15], in assay [16] and in [17] was “inactive” in each case. Further, in assay [18], the Potency entry was “inactive”.
As to `C1CN(CCOCCN2CCOCC2)CCO1`, the Potency entry in assay [1], in assay [2], in assay [3], in [4], in assay [5] and in assay [6] was “inactive” throughout. Further, the Potency entry in assay [7], in [8], in [9], in assay [10], in assay [20] and in [11] was “inactive” each time. The Potency entry in assay [12], in assay [14], in assay [15], in assay [16], in assay [17] and in assay [18] was “inactive” in each case.
As for `NC(=O)c1ncn([C@@H]2O[C@H](CO)[C@@H](O)[C@H]2O)c1O`, the Potency result in assay [1], in [2], in assay [3], in [4], in [5] and in [6] was “inactive” in each case. Further, the Potency entry in assay [7], in assay [8], in assay [9], in assay [19], in assay [10] and in assay [20] was “inactive” each time. Further, the Potency entry in assay [12], in [13], in assay [14], in assay [15], in assay [16] and in assay [17] was “inactive” throughout. Further, the Potency entry in [18] is “inactive”.
As to `FC(F)(F)/C(=N\OCC1OCCO1)c1ccc(Cl)cc1`, the Potency result in assay [1], in [2], in assay [3], in assay [4], in assay [5] and in assay [6] was “inactive” each time. For the same compound, the Potency entry in assay [7], in [8], in assay [9], in [19], in assay [10] and in [20] was “inactive” throughout. The Potency result in assay [13], in assay [14], in assay [15] and in assay [18] was “inactive” each time.
